Molecules are shown by their SMILES. Compounds without any hit were thinned out: in the full panel of roughly 83,000, 20% have a hit.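 Plates (96-well) were seeded with cells, treated with compound at one concentration, and incubated for 48 hours before percent growth was determined.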 Values without a mark were called inactive. Activity calls are given as the source filed them. How the source made its calls: active means growth percent below 10; inactive means the rest.

The test relates to HL-60(TB) leukemia. The experiment in a line: NCI-60 one-dose screen, 48 h (100 = growth as untreated, 0 = no growth, -100 = all killed). Particulars: 10 µM unless noted.

`C=CCn1c(SCC(=O)Nc2ccc(/C(C)=N\O)cc2)nnc1-c1cc(-c2ccc(OC)cc2)nc2ccccc12`: the growth is -39.2% (active).
`Nc1n[nH]c2cccc(C#Cc3cccc(C(=O)Nc4cccc(C(F)(F)F)c4)c3)c12`: the growth is 30.4%.
Next, `CCC(C)C(N)C(=O)NNc1n[nH]c(=S)n1N` (stereo unspecified): 100%; `CCN(CC)CCCC(C)Nc1c(-c2ccccc2)cnc2cc(Cl)ccc12` (stereo unspecified): 56.3%.
Regarding `COc1cc(C(=O)/C=C/c2c(C(F)(F)F)nc3ccccn23)cc(OC)c1OC`, the growth is -9.98% (active).
Regarding `CCN(CC)CCCCCCNc1cccc2cc(Br)cnc12`, the growth was -51.7% (active).
Next, `C/C(=N\NC(=O)CSc1nc2ccccc2c(=O)n1CCc1ccc(S(N)(=O)=O)cc1)c1ccccn1`: 33.8%.
Next, `Cc1ccc2c(c1)n([O-])c1cc(Cl)ccc1[n+]2=O`: 67.8%.
Next, `CCCCN1C(=O)CC(SC2CC(=O)N(CCCC)C2=O)C1=O` (stereo unspecified): 132%.
On to `C=C1C(=O)O[C@H]2[C@H]1CC/C(COC(=O)OCCCCCOC(=O)OC/C1=C/CC[C@@]3(C)O[C@H]3[C@H]3OC(=O)C(=C)[C@@H]3CC1)=C\CC[C@@]1(C)O[C@@H]21`, for which the growth was -23.1% (active).
With `Nc1nc(Nc2ccc([N+](=O)[O-])cc2O)nc(C(Cl)(Cl)Cl)n1` the figure was 6.38% (active); with `CC1(C)c2ccccc2C(=O)C1(Br)Cc1ccccc1` (stereo unspecified), 9.51% (active).
With `COc1ccc(/C=N/C2=C(C#N)C(c3ccccc3)c3ccc4ccccc4c3O2)cc1` (stereo unspecified) the figure was 1.71% (active).
With `CN(Cc1ccccc1)c1nc(Cl)c(C2CC(c3ccc(F)cc3)=NN2C=O)s1` (stereo unspecified) the figure was 102%.
For the compound `COC(=O)Cn1c2c(c3c(OC)cccc31)C(=O)c1ccccc1-2`, the growth was 75.6%.
With `S=c1sc2c(Cl)nc(-c3cccnc3)nc2n1-c1ccccc1` the figure was -52.5% (active).
As to `CN1CCN(c2nc(C3=C(c4c[nH]c5ccccc45)C(=O)NC3=O)c3ccccc3n2)CC1`, the growth was 30.7%.
Next, `COc1ccc(/C=C/C(=O)c2cc3c(N)c(C(=O)Nc4cccc5ccccc45)sc3nc2C)cc1`: 81.9%; `CC1(C)COC(=S)N1`: 80.3%; `CCCCNNC(=O)c1ccc(Br)cc1`: 18.3%.
With `Cn1cc(C2=C(c3cccc4ccccc34)C(=O)NC2=O)c2cc(Br)ccc21` the figure was 107%.
Next, `c1ccc(-c2nc(Nc3nccnn3)c3ccccc3n2)cc1`: 99.4%.
On to `COc1ccc(C)c2sc(N(Cc3cccnc3)C(=O)c3ccc(C#N)cc3)nc12`, for which the growth was -6.46% (active).
On to `Oc1ccc(Br)cc1Sc1cc(Br)ccc1O`, for which the growth is 27.9%.
With `C=CCCCCCCCCC(=O)OC(C)C` the figure was 117%; with `CCOC(=O)C1CCNC(=O)C1=O` (stereo unspecified), 86%; with `C=C1C(=O)O[C@H]2[C@H]1CC/C(CNC(=O)/C=C/c1ccc(Cl)cc1Cl)=C\CC[C@@]1(C)O[C@@H]21`, -27.4% (active).
Next, `CCc1nnc(NC(=O)c2nnn(-c3ccccc3)c2-c2ccco2)s1`: 79.9%; `S=C(S)OCN1CCOCC1`: 106%.
With `COC(=O)Nc1nc2ccc(C(=O)c3cccc(I)c3)cc2[nH]1` the figure was -41.7% (active); with `COc1cc(-c2c3c(cn2CCN2CCCCC2)-c2oncc2CC3)cc(OC)c1OC`, 109%; with `Cc1cccc(-n2c(C)nc3ccc(N4CCCNC4=O)cc3c2=O)c1`, 109%.
Turning to `Cc1ccc(C2CC(c3cccc(Nc4ccncc4)c3)=Nc3c(N)nc(N)nc3N2)cc1` (stereo unspecified), the growth was 33.7%.
With `O=CCCCC(O)C=O` (stereo unspecified) the figure was 92.2%; with `CCC(c1ccc(OC)cc1)C(CC)c1ccc(O)c(CN2CCCC2)c1` (stereo unspecified), -45.9% (active).
With `O=[N+]([O-])C1CC2C=CC1C2` (stereo unspecified) the figure was 97.6%; with `CC1=CC(=NC(=O)CBr)C=C/C1=N\S(=O)(=O)c1ccccc1`, 67.2%; with `Cc1nn(-c2ccccc2)c2nc3c(nc12)C1=NCCN1C(c1ccc(Cl)cc1)N3` (stereo unspecified), 70.7%.
Next, `Cc1cc(CSc2ccc(Cl)cc2)ccc1N`: 3.9% (active).
Turning to `COc1ccc2sc3c(NCCO)nc4ccccc4c3c(=O)c2c1`, the growth was 104%.
With `CCOC(=O)C(=Cc1ccccc1[N+](=O)[O-])C(=O)OCC` the figure was -26.5% (active); with `O=C1CCCCC1(c1ccccc1)c1ccccc1`, 106%; with `CCc1oc2ccccc2c1C(=O)c1cc(I)c(O)c(I)c1`, 10.1%.
Next, `COc1cc2c(=O)n(CCCn3ccnc3)c3c4cc5c(cc4ccc3c2cc1OC)OCO5`: -15.2% (active); `O=C(Nc1cccc(Cl)c1)c1ccc(Cl)cc1Cl`: 92%; `NC(=S)N1N=C(c2ccc(Cl)cc2)CC1c1cc2ccccc2[nH]c1=O` (stereo unspecified): 75.1%.
With `C[C@@H](c1ccc2c(c1)[nH]c1ccc(Cl)cc12)c1nc2ccc(Cl)cc2[nH]1` the figure was 0.0537% (active).
Turning to `CCC(c1cccc(Br)c1)C(C(=O)O)c1ccc(OC)cc1` (stereo unspecified), the growth is 96.2%.
Next, `Cc1ccc(C(=O)COc2cccc(/C=C3\Oc4ccccc4C3=O)c2)cc1`: 78.7%; `O=[N+]([O-])c1ccccc1NCSc1ccc(Cl)cc1`: 65.7%.
Next, `CC[C@H](Nc1nc(N)nc(C2CC2)c1C#N)c1nc2cccc(NCc3ccc(C(=O)NO)cc3)c2c(=O)n1-c1ccccc1`: -19.3% (active); `CN1CCN(Cc2ccc(NC(=O)c3cncc(C#Cc4cnc(N)c5ncccc45)c3)cc2C(F)(F)F)CC1`: 13%.
`O=C(/C=C\c1ccc2c(c1)OCO2)/C=C/c1ccc2c(c1)OCO2`: the growth is 42.8%.
As for `COc1cc(C2=Nc3c(N)nc(N)nc3NC(c3cccc(Nc4ccnc5cc(C(F)(F)F)ccc45)c3)C2)cc(OC)c1OC` (stereo unspecified), the growth was 63.2%.
Next, `CC(=O)Oc1ccc(OC(C)=O)c2ccccc12`: -17.4% (active).
With `O=C(/C=C/c1cccc([N+](=O)[O-])c1)c1ccc(Nc2nc(N3CCCCC3)nc(N3CCCCC3)n2)cc1` the figure was 79.4%.
Next, `COc1cc(/C=C/C(=O)c2ccc(NC(=O)CSc3nnc(-c4cc(OC)c(OC)c(OC)c4)n3-c3ccccc3)cc2)cc(OC)c1OC`: 6.87% (active); `CC(CN1CCN(CCOCCO)CC1)CN1c2ccccc2Sc2ccc(Cl)cc21` (stereo unspecified): 80.8%; `Cc1c2c(cn1Cc1ccccc1)CCc1cn(C)nc1-2`: 63.4%.
As for `COc1cc(-c2nc(-c3nc4ccccc4[nH]3)cc3c2[nH]c2ccccc23)cc(OC)c1OC`, the growth was 44.2%.
Next, `NC(=S)N/N=C(/c1cccs1)C1CC1`: 79.9%; `CC(C)(C)c1cc(C[P+](c2ccccc2)(c2ccccc2)c2ccccc2)cc(C(C)(C)C)c1O`: -45.3% (active).
With `NC(=O)NS(=O)(=O)c1ccc(N2N=C(C(F)(F)F)CC2c2cc(C(F)(F)F)cc(C(F)(F)F)c2)cc1` (stereo unspecified) the figure was 38.7%; with `CCC(=O)Nc1cc2c(cc1Cl)-c1ccccc1C2`, 39.4%.
Next, `O=C(O)COc1ccc(Cl)cc1C1CCCCC1`: 116%.
As for `c1ccc2c(c1)CCCc1nnc3nc4ccccc4n3c1-2`, the growth was 34.2%.
Next, `CC1=C(O)C(=O)C(C(C#N)(C#N)C(C#N)C#N)C1` (stereo unspecified): 91.7%; `Cc1[nH]c(/C=C/C(=O)c2ccc(C(F)(F)F)c(F)c2)c(C)c1C(=O)NCC(C)C`: 98.5%.
Next, `COc1cc(/C=C2\C=C(c3ccc(F)cc3)N(Cc3ccccc3)C2=O)cc(OC)c1OC`: 75.9%.
With `CCOC(=O)c1nn(C2CCCCO2)c2ccc(NC(=O)Cn3nnc4ccccc43)cc12` (stereo unspecified) the figure was 98.8%; with `Cn1ccnc1CN1CCSC(C(=O)Nc2ccccc2)C1` (stereo unspecified), 88.6%.
Regarding `O=c1c2cc(Cl)ccc2oc2ccc(OCCCCCN3CCCCC3)cc12`, the growth was 38.5%.
With `O=C1/C(=C\c2ccco2)SC(=S)N1CCc1ccc(O)cc1` the figure was 76.3%; with `COc1ccc(-c2cc(/C=C/C(=O)c3ccc(N)cc3)[nH]n2)cc1`, -23% (active).
Regarding `C#CCN1C(=O)/C(=c2\sc3n(c2=O)C2C(NN=3)N(CC)C(=O)N2CC)c2ccccc21` (stereo unspecified), the growth is -29.4% (active).
Next, `COC(=O)[C@H](C)NC(=O)[C@@H]1CCCN1C(=O)CNC(=O)[C@H](C)N`: 104%.
With `O=C(Nc1cc(Cl)ccc1O)c1cccc(Nc2ccnc(C(F)(F)F)c2)c1` the figure was -18% (active).
With `CCN(CC)CCOc1ccccc1C` the figure was 101%; with `CN(C)c1ccc(N)c2ccccc12`, 43.5%; with `Clc1ccc(Nc2ncc(Cc3cccc(Cl)c3Cl)s2)cc1`, 100%.
For the compound `CCOc1ccc(/C=C/C=N/NC(N)=S)cc1`, the growth was 42%.

Source of the values: PubChem BioAssay (NCI).
